Measurements published in PubChem BioAssay (NCI).
This is part of a sample that, as a whole, favours compounds with a hit. Of some 83,000 tested, about 20% had one in any assay.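 The endpoint reported here, percent growth, reads 100 for growth as untreated, 0 for no net growth and -100 for all cells dead.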 Calls of active or inactive are those of the source. How the source made its calls: active means growth percent below 10; inactive means the rest.

Assays:
Test in all cases: NCI-60 one-dose screen, 48 h (100 = growth as untreated, 0 = no growth, -100 = all killed)
DU-145 prostate = details: 10 µM unless noted
K-562 leukemia = details: 10 µM unless noted
MALME-3M melanoma = details: 10 µM unless noted
MDA-MB-231 breast = details: 10 µM unless noted
RXF 393 renal = details: 10 µM unless noted
SF-268 CNS = details: 10 µM unless noted
SF-295 CNS = details: 10 µM unless noted
SF-539 CNS = details: 10 µM unless noted
UACC-257 melanoma = details: 10 µM unless noted
M14 melanoma = details: 10 µM unless noted
HCT-15 colon = details: 10 µM unless noted
SNB-75 CNS = details: 10 µM
SNB-19 CNS = details: 10 µM unless noted
U251 CNS = details: 10 µM unless noted
PC-3 prostate = details: 10 µM unless noted
SK-MEL-5 melanoma = details: 10 µM unless noted
UACC-62 melanoma = details: 10 µM unless noted
LOX IMVI melanoma = details: 10 µM unless noted
SK-MEL-28 melanoma = details: 10 µM unless noted

Measured: growth

Nc1cccc(Cl)c1N
inactive: DU-145 prostate 117% | K-562 leukemia 102% | MALME-3M melanoma 116% | MDA-MB-231 breast 99.3% | RXF 393 renal 121% | SF-268 CNS 104% | SF-295 CNS 118% | SF-539 CNS 90.4% | UACC-257 melanoma 113% | M14 melanoma 104% | HCT-15 colon 96.5% | SNB-75 CNS 76.9% | SNB-19 CNS 116% | U251 CNS 110% | PC-3 prostate 90.8% | SK-MEL-5 melanoma 104% | UACC-62 melanoma 108% | LOX IMVI melanoma 86.6% | SK-MEL-28 melanoma 119%

COc1ccc2c(c1)NC1=C(C(=O)OC1)C2c1cc(OC)c2c(c1)OCO2 (stereo not drawn)
inactive: K-562 leukemia 10.8% | MALME-3M melanoma 52.7% | MDA-MB-231 breast 11.3% | RXF 393 renal 28% | SF-268 CNS 22.8% | UACC-257 melanoma 71.6% | HCT-15 colon 16.5% | SNB-75 CNS 53.6% | SNB-19 CNS 37.3% | U251 CNS 21.1% | PC-3 prostate 24.3% | UACC-62 melanoma 50.8% | LOX IMVI melanoma 19% | SK-MEL-28 melanoma 66.9%
active: DU-145 prostate -20.6% | SF-295 CNS 6.7% | SF-539 CNS 6.15% | M14 melanoma 5.09% | SK-MEL-5 melanoma -55.1%

CCOC(=O)C1CCNC(=O)C1=O (stereo not drawn)
inactive: DU-145 prostate 115% | K-562 leukemia 109% | MALME-3M melanoma 126% | MDA-MB-231 breast 106% | RXF 393 renal 108% | SF-268 CNS 108% | SF-295 CNS 122% | SF-539 CNS 112% | UACC-257 melanoma 126% | M14 melanoma 108% | HCT-15 colon 111% | SNB-75 CNS 101% | SNB-19 CNS 101% | U251 CNS 111% | PC-3 prostate 105% | SK-MEL-5 melanoma 101% | UACC-62 melanoma 101% | LOX IMVI melanoma 97.8% | SK-MEL-28 melanoma 112%

CCCCCCCCCCCC(=O)NCCC[N+](C)(C)CC(=O)[O-]
inactive: DU-145 prostate 101% | K-562 leukemia 83.3% | MALME-3M melanoma 108% | MDA-MB-231 breast 90.5% | RXF 393 renal 77.2% | SF-268 CNS 85.5% | SF-295 CNS 101% | SF-539 CNS 94.3% | UACC-257 melanoma 98.3% | M14 melanoma 98.6% | HCT-15 colon 100% | SNB-75 CNS 93.4% | SNB-19 CNS 88.3% | U251 CNS 72.2% | PC-3 prostate 31.8% | UACC-62 melanoma 78% | LOX IMVI melanoma 79.8% | SK-MEL-28 melanoma 99%

O=c1cc/c(=N\Nc2ccccc2)c(=O)/c1=N/Nc1ccccc1
inactive: DU-145 prostate 106% | K-562 leukemia 105% | MALME-3M melanoma 119% | MDA-MB-231 breast 100% | RXF 393 renal 121% | SF-268 CNS 90.5% | SF-295 CNS 122% | SF-539 CNS 94.6% | UACC-257 melanoma 137% | M14 melanoma 82.2% | HCT-15 colon 104% | SNB-75 CNS 106% | SNB-19 CNS 111% | U251 CNS 104% | SK-MEL-5 melanoma 87% | UACC-62 melanoma 101% | LOX IMVI melanoma 89% | SK-MEL-28 melanoma 103%

CC1=C(C#N)C(=O)NC(C)C1 (stereo not drawn)
inactive: DU-145 prostate 111% | K-562 leukemia 116% | MALME-3M melanoma 102% | MDA-MB-231 breast 105% | RXF 393 renal 107% | SF-268 CNS 104% | SF-295 CNS 99.9% | SF-539 CNS 97.9% | UACC-257 melanoma 102% | M14 melanoma 96.2% | HCT-15 colon 101% | SNB-75 CNS 111% | SNB-19 CNS 103% | U251 CNS 105% | SK-MEL-5 melanoma 105% | UACC-62 melanoma 104% | LOX IMVI melanoma 90.4% | SK-MEL-28 melanoma 101%

COc1cccc(CC(C)=C(c2ccc(OCCN3CCCCC3)cc2)c2ccc(OCCN3CCCCC3)cc2)c1
inactive: DU-145 prostate 17.8% | PC-3 prostate 19.2%
active: K-562 leukemia -37.3% | MALME-3M melanoma -88.5% | MDA-MB-231 breast -76.8% | RXF 393 renal -85.5% | SF-268 CNS -18.9% | SF-295 CNS -62% | SF-539 CNS -96.1% | UACC-257 melanoma -69.3% | M14 melanoma -64.8% | HCT-15 colon -68.1% | SNB-19 CNS -9.73% | U251 CNS -83.7% | SK-MEL-5 melanoma -96% | UACC-62 melanoma -72.7% | LOX IMVI melanoma -91.9% | SK-MEL-28 melanoma -87.9%

COP(=O)(OC)/C(=N\NS(=O)(=O)c1ccc(C)cc1)c1ccccc1
inactive: DU-145 prostate 106% | K-562 leukemia 120% | MALME-3M melanoma 104% | MDA-MB-231 breast 119% | RXF 393 renal 76.6% | SF-268 CNS 119% | SF-295 CNS 117% | SF-539 CNS 95% | UACC-257 melanoma 112% | M14 melanoma 93.3% | HCT-15 colon 112% | SNB-19 CNS 94.7% | U251 CNS 105% | PC-3 prostate 86.5% | SK-MEL-5 melanoma 97.9% | UACC-62 melanoma 96.7% | LOX IMVI melanoma 102% | SK-MEL-28 melanoma 110%

O=c1[nH]c2ccc(Br)cc2c2c1C(c1ccc(Cl)cc1)c1c(ncn3nc(-c4ccco4)nc13)O2 (stereo not drawn)
inactive: DU-145 prostate 90% | K-562 leukemia 80% | MALME-3M melanoma 77.5% | MDA-MB-231 breast 48.6% | RXF 393 renal 59.1% | SF-268 CNS 74.3% | SF-295 CNS 87.9% | SF-539 CNS 65.5% | UACC-257 melanoma 98.3% | M14 melanoma 74.9% | HCT-15 colon 64.9% | SNB-19 CNS 75.8% | U251 CNS 80.8% | PC-3 prostate 72.1% | SK-MEL-5 melanoma 67.4% | UACC-62 melanoma 59.8% | LOX IMVI melanoma 76.7% | SK-MEL-28 melanoma 91.1%

COc1ccc(-c2nc(/C=C3/C(=O)Nc4ccc(F)cc43)c3ccccn23)cc1
inactive: DU-145 prostate 102% | K-562 leukemia 87.2% | MALME-3M melanoma 130% | MDA-MB-231 breast 89.2% | RXF 393 renal 112% | SF-268 CNS 107% | SF-295 CNS 140% | SF-539 CNS 117% | UACC-257 melanoma 102% | M14 melanoma 106% | HCT-15 colon 107% | SNB-19 CNS 101% | U251 CNS 88.3% | PC-3 prostate 108% | SK-MEL-5 melanoma 102% | UACC-62 melanoma 106% | LOX IMVI melanoma 92.7% | SK-MEL-28 melanoma 105%

COc1ccc(CCNC2=CC(=O)CCC2)cc1OC
inactive: DU-145 prostate 124% | K-562 leukemia 95.3% | MALME-3M melanoma 92.2% | MDA-MB-231 breast 104% | RXF 393 renal 119% | SF-268 CNS 104% | SF-295 CNS 104% | SF-539 CNS 106% | UACC-257 melanoma 117% | M14 melanoma 104% | HCT-15 colon 108% | SNB-75 CNS 92.9% | SNB-19 CNS 105% | U251 CNS 107% | SK-MEL-5 melanoma 101% | UACC-62 melanoma 109% | LOX IMVI melanoma 96.3% | SK-MEL-28 melanoma 111%

S=c1[nH]nc(-c2cc3ccc2CCc2ccc(cc2)CC3)n1-c1ccccc1
inactive: DU-145 prostate 101% | K-562 leukemia 87% | MALME-3M melanoma 100% | MDA-MB-231 breast 95% | RXF 393 renal 129% | SF-268 CNS 113% | SF-295 CNS 91.7% | SF-539 CNS 110% | UACC-257 melanoma 103% | M14 melanoma 97.2% | HCT-15 colon 89.7% | SNB-19 CNS 93.3% | U251 CNS 94.5% | PC-3 prostate 83.9% | SK-MEL-5 melanoma 96.5% | UACC-62 melanoma 76.2% | LOX IMVI melanoma 98% | SK-MEL-28 melanoma 98.8%

O=C1Nc2ccc(Cl)cc2C12Nc1cc(Cl)ccc1S2 (stereo not drawn)
inactive: DU-145 prostate 96.5% | K-562 leukemia 39.2% | MALME-3M melanoma 74.2% | MDA-MB-231 breast 83.2% | SF-268 CNS 88.3% | SF-295 CNS 106% | SF-539 CNS 87.9% | UACC-257 melanoma 129% | M14 melanoma 93.9% | HCT-15 colon 87% | SNB-19 CNS 94.8% | U251 CNS 85.8% | PC-3 prostate 51.8% | SK-MEL-5 melanoma 70.9% | UACC-62 melanoma 71.5% | LOX IMVI melanoma 77.9% | SK-MEL-28 melanoma 110%
active: RXF 393 renal -8.23%

O=[N+]([O-])c1cccc(-c2nc3sccn3c2-c2ccnc(NCCCNS(=O)(=O)c3ccc(C(F)(F)F)cc3)n2)c1
active: SK-MEL-5 melanoma -45.5% | UACC-62 melanoma -13.2%
inactive: DU-145 prostate 47.3% | K-562 leukemia 20.6% | MALME-3M melanoma 30.5% | MDA-MB-231 breast 57.3% | RXF 393 renal 55.6% | SF-268 CNS 38.1% | SF-295 CNS 27.2% | SF-539 CNS 70.9% | UACC-257 melanoma 37.4% | M14 melanoma 27.7% | HCT-15 colon 17.6% | SNB-19 CNS 69% | U251 CNS 60.9% | PC-3 prostate 12% | LOX IMVI melanoma 17.6% | SK-MEL-28 melanoma 49.8%

S=C(S)NCCc1c[nH]c2ccccc12
inactive: DU-145 prostate 107% | K-562 leukemia 93.3% | MALME-3M melanoma 99.1% | MDA-MB-231 breast 91.1% | RXF 393 renal 106% | SF-268 CNS 89.7% | SF-295 CNS 95.7% | SF-539 CNS 101% | UACC-257 melanoma 104% | M14 melanoma 95.2% | HCT-15 colon 97.2% | SNB-19 CNS 96.3% | U251 CNS 108% | PC-3 prostate 91.4% | UACC-62 melanoma 88.4% | LOX IMVI melanoma 87.2% | SK-MEL-28 melanoma 113%

COc1ccc(-c2cc(-c3ccccc3)nc(SCCCC(=O)NO)n2)cc1OC
inactive: SF-539 CNS 14.8% | HCT-15 colon 16.5% | SNB-19 CNS 20% | PC-3 prostate 13% | SK-MEL-28 melanoma 21.5%
active: DU-145 prostate 1.4% | K-562 leukemia 3.02% | MALME-3M melanoma -3.72% | MDA-MB-231 breast 6.56% | RXF 393 renal -21.1% | SF-268 CNS -19.2% | SF-295 CNS -0.804% | UACC-257 melanoma -18.2% | M14 melanoma -4.14% | U251 CNS 1.87% | SK-MEL-5 melanoma -69.8% | UACC-62 melanoma -22.3% | LOX IMVI melanoma -61.6%

CC(C)(C)n1cc(-c2ccnc(NCCCNS(=O)(=O)c3ccc(Br)cc3)c2)c(-c2cccc(O)c2)n1
active: K-562 leukemia -10.9% | MALME-3M melanoma -2.04% | MDA-MB-231 breast 8.91% | UACC-257 melanoma 9.16% | M14 melanoma 5.23% | HCT-15 colon -47.3% | LOX IMVI melanoma -75.6% | SK-MEL-28 melanoma -32.1%
inactive: DU-145 prostate 43% | RXF 393 renal 20.8% | SF-268 CNS 31.1% | SF-295 CNS 12% | SF-539 CNS 15.7% | SNB-19 CNS 48.7% | U251 CNS 29.5% | PC-3 prostate 16.9% | SK-MEL-5 melanoma 15.1% | UACC-62 melanoma 42.9%
